# Compound activity from PubChem BioAssay.
# mIDH1 inhibitor = human IDH1 R132H inhibition | IDH1-R132H enzyme, NADPH consumption, diaphorase/resazurin fluorescence | Potency, µM (highest dose often 76.6 µM), for inactives: at the top dose activity change, negative = inhibition, actives largely listed as inhibitors | O75874 | 0.093% of 390,000 active; note: potency is the fitted concentration of half-maximal effect; % is set by controls: 0 for no effect and ±100 for the full control effect; nearly all actives have a fitted effect of over 65% in size
# Target sequence (O75874 whole entry R132H, stated change not applied): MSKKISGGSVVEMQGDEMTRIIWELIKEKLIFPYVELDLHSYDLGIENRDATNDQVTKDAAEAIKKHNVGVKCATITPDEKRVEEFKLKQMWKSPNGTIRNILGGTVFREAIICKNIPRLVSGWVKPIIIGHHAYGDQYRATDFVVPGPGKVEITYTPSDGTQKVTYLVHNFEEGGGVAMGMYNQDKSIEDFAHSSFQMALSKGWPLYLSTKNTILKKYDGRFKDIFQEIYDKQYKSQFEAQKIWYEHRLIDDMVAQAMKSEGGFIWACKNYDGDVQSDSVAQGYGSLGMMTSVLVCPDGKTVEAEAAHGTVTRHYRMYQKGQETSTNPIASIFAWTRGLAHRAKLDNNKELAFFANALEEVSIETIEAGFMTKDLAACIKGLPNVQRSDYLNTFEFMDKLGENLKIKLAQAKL
#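 IDH1-R132H (0.5 ug/mL) preincubated 30 min with compound, then NADPH (0.016 mM) and alpha-KG (2 mM) added; 80 min at RT, pH 7.5. Remaining NADPH coupled via diaphorase/resazurin to fluorescence (540/590 nm); concentration-response curves normalized to no-enzyme control.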
# ELG1 DNA repair = ELG1-dependent DNA repair inhibition; AID 504467; HEK293T ELG1-luciferase reporter, luminescence, 16 h; DNA damage induced by 5-fluorouridine; Potency, µM (titrated, usually from 46.1 µM), for inactives: at the highest dose activity change, negative = inhibition, most hits filed as inhibitors; 2.3% of 330,000 active; note: potency is the fitted concentration of half-maximal effect; % is set by controls: 0 for no effect and ±100 for the full control effect; nearly all actives have a fitted effect of over 55% in size
#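 DMSO vehicle served as the neutral condition. Each well held 2,000 cells given 5-fluorouridine plus compound; after 16 hr at 37 °C/5% CO2, ONE-Glo was added and luciferase measured 30 min later.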
# Nrf2 inh = Nrf2 pathway inhibition. A549 ARE-Fluc reporter, luciferase luminescence, 18-24 h. AID 504444. Potency, µM (doses to about 46 µM), inactives show top-dose activity change, negative = inhibition, hits mostly inhibitors. 2.1% of 360,000 active; note: potency is the fitted concentration of half-maximal effect; % is set by controls: 0 for no effect and ±100 for the full control effect; nearly all actives have a fitted effect of over 60% in size
#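 Two sequential reads on A549 ARE_Fluc cells exposed to compound for 18-24 h: a CellTiter-Fluor fluorescence read for viability, then a luciferase luminescence read for Nrf2/ARE activity.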
# Nrf2 ARE act = activates Nrf2 signaling; AREc32 ARE-luciferase reporter (MCF7-derived line), luminescence, 24 h; Potency, µM (titrated, usually from 46.1 µM), without a hit: at the top dose activation, actives largely listed as activators; 0.31% of 410,000 active; AID 624171; note: potency is the fitted concentration of half-maximal effect; % of control where 0% means no effect; nearly all actives have a fitted effect of over 65% in size
#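 AREc32 cells carrying an ARE-driven firefly luciferase reporter were seeded at 1000 cells/well in OPTI-MEM with 5% FBS, then exposed to compound for 24 hr at 37 deg C. Luminescence was read with Steady-Glo after 30 min at RT.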
# A549 viability = kills or reduces viability of A549 cells in Nrf2 counter-screen | Potency, µM (titrated, usually from 46 µM), for the others: at the top dose activity change, negative = cytotoxicity, actives largely listed as inhibitors | 0.16% of 390,000 active | A549 ARE-Fluc cells, CellTiter-Fluor viability, 18-24 h | AID 504648; note: potency is the fitted concentration of half-maximal effect; % is set by controls: 0 for no effect and ±100 for the full control effect
#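 A549 ARE-Fluc cells in 5% FBS OPTI-MEM, 5000 cells/well, rested 2 h then exposed to compounds in concentration-response for 18-24 h at 37 °C. Viability by CellTiter-Fluor fluorescence (Ex 405/Em 525) after 30 min; luciferase luminescence (BugLite, 15 min, RT) read afterwards.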
# Resorufin autofl = interferes with resorufin fluorescence in IDH1 counter-screen. inhibition of signal, % at 51.2 µM. AID 623980. Resorufin detection reagent fluorescence interference, cell-free. shares compounds with mIDH1 inhibitor. 750 tested, under 10 active;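 note: 0% = wells with normal resorufin and full inhibition = wells lacking resorufin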
# IDH1 WT = wild-type IDH1 (human) inhibition counterscreen. shares compounds with mIDH1 inhibitor. WT IDH1 enzyme, NADPH diaphorase/resazurin fluorescence. Potency, µM (doses to about 115 µM), inactives show at the highest dose activity change, negative = inhibition, most hits filed as inhibitors. 9% of 750 active. AID 623995;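 note: potency is the fitted concentration of half-maximal effect; 0% = full WT IDH1 enzyme control and full inhibition = no enzyme wells; nearly all actives have a fitted effect of over 55% in size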
# Target sequence (O75874 whole entry, looked up): as the sequence (O75874 whole entry R132H, stated change not applied) above, with H132R counted along it
# mIDH1 confirm = inhibits human mutant IDH1 enzyme in cherrypick confirmation | shares compounds with mIDH1 inhibitor | IDH1 R132H enzyme, NADPH diaphorase/resazurin fluorescence | Potency, µM (highest dose often 76.6 µM), inactives show at the top dose activity change, negative = inhibition, hits mostly inhibitors | 83% of 750 active | AID 624002; note: potency is the fitted concentration of half-maximal effect; nearly all actives have a fitted effect of over 50% in size
# * = called active by the depositor; ? = inconclusive; nt = no result shown; [ ] = another dose, or the depositor's remark. Most compounds without a hit are left out; they make up all but 3.8% or so of the library. Calls come from the whole dose curve; as a rule, active = well fitted curve in the direction sought with a large enough effect; inconclusive = small, poorly fitted or top-dose-only effect, or another doubt; inactive = no such curve, though single readings can be large; an effect the other way counts as inactive or inconclusive.
SMILES,mIDH1 inhibitor,ELG1 DNA repair,Nrf2 inh,Nrf2 ARE act,A549 viability,Resorufin autofl,IDH1 WT,mIDH1 confirm
COc1ccc(N2C(=O)CCSC23C(=O)N(Cc2ccc(F)cc2)c2ccccc23)cc1Cl (stereo not drawn),?,nt,-8%,12%,-9%,3,1%,32µM*
Cc1ccc(NC(=O)N2CCCC2C(=O)Nc2ccc(-n3cnnn3)c(C)c2)cc1 (stereo not drawn),3%,-9%,15%,0%,12%,nt,nt,nt
O=C(COC(=O)c1ccccc1SCC(=O)N1CCCC1)NCc1ccccc1,-5%,14%,22%,2%,18%,nt,nt,nt
CC(=O)N1CCc2cc(Br)cc(S(=O)(=O)N3CCC(C(=O)Nc4ccc(C(C)C)cc4)CC3)c21,15%,nt,?,6%,11%,nt,nt,nt
c1ccc(-c2cc(-c3nnc4n3N=C(c3ccc5ccccc5c3)CS4)[nH]n2)cc1,12µM*,?,?,-1%,?,-1,-10%,7.1µM*
CC(C)CCSc1nc(N2CCOCC2)c2c(c1C#N)CC(C)(C)OC2,16µM*,12µM*,?,0%,?,-10,11%,7.9µM*
CCOc1ccc(-c2cc3cc(OC)c(OC)cc3c(C)n2)cc1,18%,?,-1%,0%,8%,nt,nt,nt
COC(=O)[C@@]12CCCCN1[C@H](c1ccc(-c3ccc(OC)cc3)c(OC)c1)[C@@H]1C(=O)N(C)C(=O)[C@@H]12,35µM*,-10%,?,3%,-8%,4,5%,5µM*
Cc1ccc(-c2n[nH]c3c2C(c2ccccc2)N(c2ccc(C(=O)O)cc2)C3=O)cc1 (stereo not drawn),52µM*,1%,1%,0%,0%,-2,-23%,28µM*
CN1/C(=C\C(=O)c2cccnc2)C(C)(C)c2ccccc21,4%,0%,?,4%,-14%,nt,nt,nt
COC(=O)C1CCN(C(=O)/C=C/c2ccc(OC)cc2)CC1,2%,?,?,0%,-4%,nt,nt,nt
COc1ccc(NC2=C(c3ccccc3)C(=O)c3ccccc32)cc1Cl,?,nt,-6%,14%,-18%,-6,-1%,7.1µM*
COc1ccc(OC)c(-c2nnc3n2N=C(c2ccc(OC)c(OC4CCCC4)c2)CS3)c1,nt,?,18µM*,-1%,-18%,0,2%,14µM*
O=C(CCc1nc2ccccc2c(=O)[nH]1)Nc1ccc(F)cc1,6%,?,0%,2%,9%,nt,nt,nt
CCOc1ccc(N2C(=O)c3[nH]nc(-c4ccccc4)c3C2c2ccc(O)c(OC)c2)cc1 (stereo not drawn),?,nt,nt,4%,-5%,0,1%,20µM*
Cc1cc(N(CCO)CCO)ccc1C(c1ccc(N(CCO)CCO)cc1C)c1ccccc1Cl,26µM*,2%,-15%,10%,-11%,7,?,7.1µM*
COc1ccc(OC)c(Nc2nc(-c3ccncc3)nc3ccccc23)c1,5%,?,-5%,2%,3%,nt,nt,nt
Cc1ccc(S(=O)(=O)c2nnn3c2nc(NC(C)c2ccccc2)c2sccc23)cc1 (stereo not drawn),?,nt,?,1%,0%,-9,2%,14µM*
CC[n+]1cccc(-c2nc3ccccc3s2)c1,-2%,-13%,?,-1%,-10%,nt,nt,nt
COc1cc(C2c3c(-c4ccccc4O)n[nH]c3C(=O)N2CCO)ccc1OCc1ccccc1 (stereo not drawn),?,nt,0%,0%,-6%,1,-5%,28µM*
O=C(Cc1cccs1)Nc1ccc(-c2nnc(-c3ccccc3)o2)cc1,-1%,nt,10%,4%,0%,nt,nt,nt
Cc1ccc(C)c2[nH]c(=O)c(CCNC(=O)c3cc4ccccc4o3)cc12,13%,?,?,-1%,2%,nt,nt,nt
N#CC1=C(N)C(C#N)(C#N)C(c2ccncc2)C2CN(C(=O)OCc3ccccc3)CC=C12 (stereo not drawn),46µM*,-25%,23µM*,?,-16%,-9,29%,45µM*
CC(C)c1ccccc1-n1c(SCc2cc(=O)oc3ccc4ccccc4c23)nnc1-c1cccnc1,?,23µM*,?,0%[9.22 µM],-15%,7,-24%,11µM*
Cc1cccc(N(C(=O)c2ccco2)C(C(=O)NC2CCCC2)c2ccco2)c1C (stereo not drawn),?,7%,-12%,0%,-1%,-5,8%,20µM*
SMILES,mIDH1 inhibitor,ELG1 DNA repair,Nrf2 inh,Nrf2 ARE act,A549 viability,Resorufin autofl,IDH1 WT,mIDH1 confirm
COc1cc(Cl)ccc1OCc1cc(C(=O)NCC(C)c2ccccc2)no1 (stereo not drawn),8%,-1%,8%,0%,6%,nt,nt,nt
CCOc1ccc(NC(=O)CN2CCSc3ccc(S(=O)(=O)N4CCCC4)cc32)cc1,-11%,nt,nt,4%,?,nt,nt,nt
COC(=O)CSc1nnc2n1C(C)(C)Cc1ccccc1-2,-1%,-4%,-4%,0%,17%,nt,nt,nt
Cc1ccc(/C=C/C(=O)c2ccc([N+](=O)[O-])o2)cc1,35µM*,?,2%,?,-9%,-10,?,8.9µM*
COc1ccc(NC(C)=O)cc1NC(=O)C1(c2cccs2)CCOCC1,4%,nt,nt,6%,0%,nt,nt,nt
COc1ccc(F)cc1C1=CC(=O)C[C@H](c2ccc3c(c2)OCO3)C1,-10%,-20%,3%,0%,1%,nt,nt,nt
COc1cccc(Cn2c(=O)n(-c3cccc(Cl)c3C)c(=O)c3c4c(sc32)CN(C(C)=O)CC4)c1,35µM*,nt,nt,0%,-15%,1,20µM*,25µM*
CCN(CC)CCCN=Cc1c(O)n(-c2ccccc2C)c(=O)c2ccccc12,3%,9%,13%,0%,6%,nt,nt,nt
Cc1ccc(-n2c(=O)c3oc4ccccc4c3n(CC(=O)Nc3ccc(F)c(Cl)c3)c2=O)cc1C,-5%,nt,?,-1%,-1%,nt,nt,nt
